Consider 94 compounds from PubChem BioAssay AID463173 (ICCB-Longwood Screening Facility, Harvard Medical School, 2010).

Molecules are shown by their SMILES. The campaign covered roughly 52,000 compounds. About 4,300 (8.3%) were called active. Only a selection was taken, and actives are over-represented in it overall. Unmarked numbers belong to inactive results. Cut-off read from the data, not from the text of the source: active = survival mostly below about 52% (no sharp cut-off); inactive = mostly above about 56%.

In the assay the test system is DeltatarO mutant. The assay is described as follows: S. aureus survival, RN4220 and DeltatarO strains – OD600, teichoic acid synthesis inhibitors, primary screen (AID 463173). As to conditions: S. aureus RN4220 wild type/DeltatarO growth, OD600, 18 h, hits give low values, screened at 18.75 µg/mL (by protocol).
As to `O=c1ccc2cc(S(=O)(=O)NCc3ccc(Cl)cc3)ccc2[nH]1`, the survival was 91%.
As to `CCS(=O)(=O)N1CCc2cc(C(=O)Nc3cccc(NC(C)=O)c3)ccc21`, the survival was 42% (active).
With `COc1ccc(N2CCN(C(=O)Cn3nc(Cc4cccnc4)c4ccccc4c3=O)CC2)cc1`, the survival is 108%.
Then `CC1(C)CC2CC(C)(CN2C(=O)c2cc(-c3ccccc3)on2)C1` (centres undefined), with 99%; and `COc1ccc(-c2nc3scc(CCNC(=O)Cc4ccc(F)cc4)n3n2)cc1`, with 95%.
In the case of `O=C(CNS(=O)(=O)c1ccc(Br)s1)N1CCN(c2ccc(F)cc2)CC1` it was 27% (active); in that of `O=c1cc(-c2ccc(F)cc2)nc(SCc2nc(-c3ccccc3Cl)no2)[nH]1`, 117%.
On to `COc1cccc(C(=O)NCC(C)C)c1`, for which the survival was 81%.
Consider `COc1ccc(Cn2nnnc2C(C(C)C)N2CCc3ccccc32)cc1` (centres undefined), for which the survival is 82%.
Then `Cc1nn(-c2ccccc2)c2sc(C(=O)N(CC(=O)NC3CCCC3)C3CC3)cc12`, with 78%.
Then `COc1ccc(N2CCN(C(=O)c3cc(-c4ccc(C)c(F)c4)on3)CC2)cc1`, with 92%.
With `COc1cc(OC)cc(-n2c(=O)c3ccccc3n(Cc3ccccc3C#N)c2=O)c1`, the survival was 128%.
In the case of `CCc1c(CN2CCN(c3ccc(F)cc3)CC2)csc1C` it was 38% (active).
Then `CCc1ccc(CNC(=O)Cc2ccc(NC(=O)N3CCSc4ncccc43)cc2)cc1`, with 94%; and `Cc1ccc(C)c2nc(SCC(=O)OC(C)C)c(C#N)cc12`, with 92%; and `COc1ccccc1N1CCN(C(=O)Cn2ncc3ccsc3c2=O)CC1`, with 114%.
Then `Cc1ccc2oc(C(=O)Nc3cccc(-c4nc5ccccc5s4)c3)c(C)c2c1`, with 55%; and `Cc1cccc(CC(=O)N2CC(=O)Nc3ccc(C)cc3C2c2ccc(F)cc2)c1` (centres undefined), with 50%; and `CCc1ccc(N2CC(C)Cn3c2nc2c3c(=O)n(CC(=O)O)c(=O)n2C)cc1` (centres undefined), with 77%.
Turning to `O=C(Nc1cc(C(F)(F)F)ccc1Cl)c1ccc2c(c1)CCN2S(=O)(=O)c1ccccc1`, the survival is 48%.
In the case of `COc1ccccc1NC(=O)Cn1c(=O)n(CC(=O)NCc2ccccc2Cl)c(=O)c2sccc21` it was 172%; in that of `COC(=O)CC1Oc2ccc(Cl)cc2-n2cc(-c3ccc(F)cc3)nc21` (centres undefined), 90%.
In the case of `Cc1ccccc1CCNC(=O)c1ccc2c(c1)nc1n2CCOC1` it was 84%; in that of `COc1ccc(N2CCN(C(=O)CCn3c(=O)c4cccn4c4cccnc43)CC2)cc1`, 80%; in that of `COC(=O)Cc1c(C)nc2nc(-c3ccc(C)cc3)[nH]n2c1=O`, 92%.
Then `CCc1ccccc1N(C)C(=O)c1ccc2c(=O)n3c(nc2c1)CCCCC3`, with 81%.
On to `COC(=O)c1cc2occc2n1Cc1nc(-c2ccccc2F)oc1C`, for which the survival is 102%.
Then `CCCCOc1ccc(C(=O)Nc2cccc(-c3nc4cccnc4s3)c2)cc1`, with 92%; and `Cc1sc2c(c1C)c(=O)n(CCc1ccccc1)c(=O)n2Cc1ccccc1Cl`, with 103%; and `Cc1ccccc1NC(=O)c1c(C)oc2ccc(O)c(CN3CCCC3)c12`, with 80%.
In the case of `COc1ccc(/C=C/c2noc(-c3ccccc3O)n2)cc1OC` it was 130%.
Then `CC(=O)c1ccc(NC(=O)c2ccc(NC(=O)CCS(=O)(=O)c3cccs3)cc2)cc1`, with 69%; and `COc1ccc(-c2noc(CCC(=O)Nc3cccc(C)c3C)n2)cc1OC`, with 69%.
For the compound `COc1ccc(NC(=O)Cn2cnc3c(oc4ccccc43)c2=O)cc1OC`, the survival is 79%.
Then `COc1cccc(NC(=O)CSc2nnc(-c3cccs3)o2)c1`, with 52%; and `N#CCN(CC#N)C(=O)c1cc(-c2ccccc2)nc2ccccc12`, with 89%.
Regarding `CCOC(=O)c1c(C)[nH]c(C)c1S(=O)(=O)N1CCC(C(=O)NCc2ccc(C)cc2)CC1`, the survival was 72%.
Then `COc1ccc(CN(Cc2ccco2)C(=O)c2cc3ccccc3oc2=O)c(OC)c1`, with 40% (active); and `Cc1ccc(NC(=O)Cn2c(SCc3cccc(F)c3)nc3ccncc32)c(C)c1`, with 83%.
In the case of `Cc1ccc(C)c(-c2ccc(=O)n(C(C)C(=O)Nc3ccccc3C(F)(F)F)n2)c1` (centres undefined) it was 41% (active).
In the case of `CC(C)CCNC(=O)c1c[nH]c2ccc(S(=O)(=O)Nc3cccc(C(F)(F)F)c3)cc2c1=O` it was 74%; in that of `Nc1ccc(N2CCN(c3ncc(C(F)(F)F)cc3Cl)CC2)c(C(F)(F)F)c1`, -5% (active); in that of `Cc1ccc(OCCCCn2nnc3sc4c(c3c2=O)CCCC4)cc1`, 48% (active).
For the compound `CCOc1ccccc1CNC(=O)CCCn1nc(C)c2sc3ccccc3c2c1=O`, the survival is 85%.
In the case of `O=C(Nc1ccc(-c2nc3cc(NC(=O)c4ccc(Cl)cc4)ccc3o2)cc1)c1ccc(Cl)cc1`, the survival was 88%.
In the case of `CCS(=O)(=O)N1CCC(n2c(C(F)(F)F)nc3cccnc32)CC1` it was 76%; in that of `COc1ccccc1-n1c(=O)c2c3c(sc2n(Cc2ccccc2F)c1=O)CN(C(C)=O)CC3`, 120%; in that of `COc1ccc(C(=O)Nc2nnc(S(=O)(=O)N3CCN(c4ccc(F)cc4)CC3)s2)cc1`, 56%.
In the case of `O=C(NCc1ccccc1)N(Cc1nc2ccccc2c(=O)[nH]1)C1CCCC1` it was 52% (active).
In the case of `COc1ccc(/C=C(\NC(=O)c2ccccc2)C(=O)NC2CCCCC2)cc1` it was 86%; in that of `CC(C)OC(=O)/C(C#N)=C/c1ccc(-c2ccc(Cl)c(Cl)c2)o1`, 72%.
As for `CC1=C(C(=O)OC2CCCC2)C(c2ccccc2Cl)CC(=O)N1` (centres undefined), the survival is 70%.
Then `CCc1cccc(C)c1NC(=O)COCc1cc(-c2ccc3c(c2)OCO3)on1`, with 101%.
In the case of `Cc1ccc(C(=O)c2oc3ccccc3c2NC(=O)COc2ccc(Cl)c(C)c2)cc1` it was 90%; in that of `COc1ccccc1Nc1nn2c(=O)c3ccc(C(=O)NCCCOC(C)C)cc3nc2s1`, 71%.
In the case of `Cc1ccccc1OC(=O)c1snnc1C` it was 90%; in that of `O=C(CN1C(=O)COc2ccc(S(=O)(=O)N3CCCC3)cc21)N1CCN(c2ccc(F)cc2)CC1`, 80%.
As to `CC(C)N(C(=O)CSc1nnc(CSc2ncccn2)n1C)C(C)C`, the survival was 58%.
With `Cc1ccc(C)c(Nc2nn3c(=O)c4ccc(C(=O)NCc5cccs5)cc4nc3s2)c1`, the survival is 65%.
In the case of `O=C(Nc1cccc(-c2nc3cc(Cl)ccc3o2)c1)c1cc([N+](=O)[O-])ccc1N1CCOCC1` it was 40% (active); in that of `CCCCSc1ncnc2c1sc1nc(N3CCOCC3)c3c(c12)CCCC3`, 77%; in that of `COC(=O)c1ccccc1NC(=O)c1ncoc1-c1ccco1`, 62%.
In the case of `COc1ccc(Cl)cc1NC(=O)CSC1=Nc2ccccc2C2=NC(CC(=O)NCc3ccc4c(c3)OCO4)C(=O)N12` (centres undefined) it was 87%; in that of `CC1(C)CC(=O)c2cc(C(=O)Nc3ccc(Br)cc3)c(=O)n(-c3ccc(Cl)cc3)c2C1`, 42% (active).
Then `CCc1ccc(S(=O)(=O)N(C(C)=O)c2ccc3oc4c(c3c2)CCCC4)cc1`, with 146%; and `CCc1ccc(N2C(=O)CSC23C(=O)N(Cc2cccc(F)c2)c2ccccc23)cc1` (centres undefined), with 124%; and `Cc1ccc(OCCn2c(C3CC(=O)N(Cc4ccc(F)cc4)C3)nc3ccccc32)c(C)c1` (centres undefined), with 3% (active).
With `CCCn1c2ccccc2c2cnn(CC(=O)NC(C)CC)c(=O)c21` (centres undefined), the survival was 72%.
Then `COc1ccc(C2C=C(c3ccc(Br)cc3)Nc3nnnn32)c(OC)c1` (centres undefined), with 84%; and `CC(C)NC(=O)Nc1ccc2c(c1)N(C)C(=O)c1ccccc1S2`, with 117%.
In the case of `N#CC(C#N)=C1c2ccccc2-c2c1nc1ccccc1[n+]2[O-]` it was 78%.
In the case of `CCOC(=O)c1noc2ncnc(N3CCN(c4cccc(Cl)c4)CC3)c12` it was 83%.
`CCC(C(=O)Nc1cc(Cl)ccc1OC)n1nc(-c2ccccc2)ccc1=O` (centres undefined): the survival was 24% (active).
In the case of `COc1ccc(CNC(=O)CN(c2cc(C)cc(C)c2)S(=O)(=O)c2c(C)[nH]c(=O)[nH]c2=O)cc1` it was 86%; in that of `CC(C)CCNC(=O)CN1C(=O)c2cccnc2Oc2ccccc21`, 85%; in that of `COc1cccc(NC(=O)CCc2c(C)nc3nc(CNC(=O)c4cccc(F)c4)nn3c2C)c1`, 76%.
Then `Cc1ccc(Cl)cc1NC(=O)CN1C(=O)CSc2ccc(S(=O)(=O)N3CCCC3)cc21`, with 97%; and `CC(C)NC(=O)C1CCN(S(C)(=O)=O)CC1`, with 93%.
In the case of `CCCCCOc1ccc(NC(=O)Cc2csc(C)n2)cc1` it was 44%; in that of `CCCC12CCC(C(=O)O)(CC1)CC2`, 83%; in that of `Cc1ccc(-c2nnn(CC(=O)N(CC(=O)NCCC(C)C)c3ccc(F)cc3)n2)cc1`, 41% (active).
For the compound `CC(C)Oc1ccc(CNC(=O)c2sc3ncccc3c2-n2cccc2)cc1`, the survival is 46% (active).
Consider `CC(=O)c1cccc(NC(=O)c2ccc(-n3c(C)nnc3C)cc2)c1`, for which the survival is 70%.
In the case of `Cc1nnc(SCC(=O)O)o1` it was 75%.
With `CCc1ccc(NC(=O)C(=O)NCC(c2cccnc2)N2CCN(Cc3ccccc3)CC2)cc1` (centres undefined), the survival is 75%.
Then `COc1cccc(C(=O)Nc2cc(C)on2)c1`, with 89%; and `Cc1cc(C)cc(N2CCn3c2nc2c3c(=O)n(CCCc3ccccc3)c(=O)n2C)c1`, with 67%; and `CCS(=O)(=O)N1CCN(Cc2ccccc2)CC1`, with 72%.
In the case of `Cc1cccc(OCC(=O)N(Cc2ccc(N(C)C)cc2)Cc2ccco2)c1C` it was 42% (active); in that of `CCc1ccccc1N(C)C(=O)c1cc2c(=O)oc3ccccc3c2s1`, 42%; in that of `COc1ccc(CNC(=O)c2cc3c(=O)n(Cc4ccc(OC)cc4)ccc3nc2C)cc1`, 66%.
Then `Cc1ccc(S(=O)(=O)Nc2ccc3nc(-c4ccc(F)cc4)oc3c2)cc1`, with 11% (active); and `CCOC(=O)c1ccc(CN(Cc2ccccc2C)S(=O)(=O)c2ccc(C(C)(C)C)cc2)cc1`, with 83%; and `COC(=O)c1ccc2c(=O)n(CCCCCC(=O)NCCc3ccccc3)c(=O)[nH]c2c1`, with 79%.
